From PubChem
TDP1 block: TDP1 (human) enzyme inhibition | Q9NUW8 | recombinant TDP1, AlphaScreen DNA substrate cleavage | Potency, µM (titrated, usually from 130 µM), usual class: inhibitors | hit rate 0.28% among 350,000 | AID 485290; further: nearly all actives have a fitted effect of over 40% in size
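AlphaScreen read-out: signal falls as enzyme removes the 3' tyrosine-FITC from a 5'-biotinylated DNA oligo (15 nM, 5 min, RT). Enzyme was E. coli-made recombinant Tdp1 at 1 nM, exposed to compound for 15 min beforehand; beads 10 ug/ml, 10 min.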
BLM inh-1: Bloom syndrome helicase (human) inhibition | hit rate 0.2% among 350,000 | Potency, µM (highest dose often 56.1 µM), hits mostly inhibitors | P54132 | recombinant BLM DNA unwinding, fluorescence dequenching | AID 2528; further: nearly all actives have a fitted effect of over 35% in size
JMJD2E inh: JMJD2E (human) inhibition. AID 2147. hit rate 1.6% among 230,000. JMJD2E catalytic domain, FDH-coupled NADH fluorescence (FDH is formaldehyde dehydrogenase). Potency, µM (highest dose often 57.1 µM), actives largely listed as inhibitors; active means well fitted inhibition curve with a large enough effect, not every such curve was filed as active; inconclusive means small, poorly fitted or top-dose-only effect, or another doubt; inactive means no such curve, though single readings can be large or run the other way; further: nearly all actives have a fitted effect of over 50% in size
APEX1 inh: APE1 (human) endonuclease inhibition; P27695; recombinant APE1, TAMRA/BHQ-2 abasic DNA cleavage fluorescence; Potency, µM (highest dose often 65.8 µM), hits mostly inhibitors; hit rate 0.35% among 350,000; AID 2517; further: nearly all actives have a fitted effect of over 55% in size
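Kinetic fluorescence read (525 ex/598 em nm, three reads 60 s apart) of AP-site incision; signal = third minus first read. Enzyme 0.75 nM, dual-labelled THF duplex 50 nM, compound preincubation 15 min RT.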
L3MBTL1 block: inhibitors of human L3MBTL1; Q9Y468; hit rate 0.66% among 230,000; Potency, µM (doses to about 57.1 µM), actives largely listed as inhibitors; AlphaScreen L3MBTL1–H3K9me1 peptide binding; further: nearly all actives have a fitted effect of over 60% in size
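Displacement of a biotinylated histone H3(1-15) peptide monomethylated at Lys9 (75 nM) from L3MBTL1 (50 nM) was measured by AlphaScreen after a 30 min room-temperature compound incubation; cefsulodin titration served as intraplate control.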
RECQ1 inh-1: inhibitors of human RECQ1 DNA helicase; P46063; RECQ1 DNA unwinding, red fluorescence kinetic read; Potency, µM (series often up to 57.3 µM), actives largely listed as inhibitors; hit rate 0.54% among 240,000; AID 2549; further: nearly all actives have a fitted effect of over 30% in size
Target sequence (P46063 whole entry, looked up): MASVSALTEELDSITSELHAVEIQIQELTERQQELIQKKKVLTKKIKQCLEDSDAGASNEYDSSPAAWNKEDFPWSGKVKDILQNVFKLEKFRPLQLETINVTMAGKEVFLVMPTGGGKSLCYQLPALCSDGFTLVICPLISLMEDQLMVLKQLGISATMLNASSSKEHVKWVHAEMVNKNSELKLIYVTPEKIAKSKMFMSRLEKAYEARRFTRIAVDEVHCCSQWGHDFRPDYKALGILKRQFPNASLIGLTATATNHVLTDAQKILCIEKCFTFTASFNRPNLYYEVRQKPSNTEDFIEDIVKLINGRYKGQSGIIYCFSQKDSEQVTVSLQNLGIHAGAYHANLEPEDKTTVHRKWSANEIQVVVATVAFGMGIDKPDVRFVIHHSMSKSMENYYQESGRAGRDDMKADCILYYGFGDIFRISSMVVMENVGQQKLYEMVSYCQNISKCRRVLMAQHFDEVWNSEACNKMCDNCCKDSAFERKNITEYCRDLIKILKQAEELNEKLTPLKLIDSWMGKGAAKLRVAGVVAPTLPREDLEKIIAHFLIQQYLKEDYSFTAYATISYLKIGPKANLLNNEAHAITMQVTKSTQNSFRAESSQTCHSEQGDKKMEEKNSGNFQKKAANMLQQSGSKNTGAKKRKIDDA
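50 nM RECQ1T1 preincubated 15 min with compound in Tris pH 8.0 buffer with MgCl2, DTT, Tween-20 and 2.5 ug/ml poly(dI-dC); started with 200 nM TAMRA/BHQ-2 forked duplex and 2 mM ATP. Unwinding read as fluorescence (525/598 nm), two reads 2 h apart.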
BLM inh-2: BLM (human) helicase inhibition, confirmation; AID 2585; shares compounds with BLM inh-1; Potency, µM, hits mostly inhibitors; BLM DNA unwinding, fluorescence quenching, biochemical; hit rate 40% among 220;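 further: strand separation dequenches TAMRA so unwinding raises red fluorescence; series mostly up to about 69 µM; nearly all actives have a fitted effect of over 45% in size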
RECQ1 conf: confirmation of human RECQ1 helicase inhibitors. shares compounds with RECQ1 inh-1. RECQ1 helicase DNA unwinding, fluorescence. Potency, µM (top dose mostly 229 µM), hits mostly inhibitors. hit rate 28% among 610. AID 2708; further: nearly all actives have a fitted effect of over 45% in size
ADP FP counter: displaces ADP in a fluorescence polarization counter-screen for RECQ1 hits; shares compounds with RECQ1 inh-1; ADP fluorescence polarization displacement counterscreen; Potency, µM (highest dose often 228 µM), hits mostly inhibitors; hit rate 27% among 530; AID 2711; further: nearly all actives have a fitted effect of over 45% in size
RECQ1 inh-2: RECQ1 helicase inhibition confirmed, round 2. recombinant RECQ1 DNA unwinding, red fluorescence. Potency, µM (top dose mostly 119 µM), usual class: inhibitors. shares compounds with RECQ1 inh-1. AID 504841. hit rate 15% among 1,100; further: nearly all actives have a fitted effect of over 50% in size
A number is an active result; i = inactive; ? = inconclusive; nt = not tested or not shown; ! = not active in a repeat; [ ] = dose if it differs, or a comment. The sample as a whole holds a higher share of hits than the screen did. Unless noted, the call rests on the fitted dose curve; in most records, active means well fitted curve in the direction sought with a large enough effect; inconclusive means small, poorly fitted or top-dose-only effect, or another doubt; inactive means no such curve, though single readings can be large; an effect the other way counts as inactive or inconclusive.

SMILES	TDP1 block	BLM inh-1	JMJD2E inh	APEX1 inh	L3MBTL1 block	RECQ1 inh-1	BLM inh-2	others
Cc1cc(/C=C2/C(=N)N3C(c4ccccc4)=CSC3=NC2=O)c(C)n1-c1ccccc1	i	i	i	i	i	i	nt
CCOC(=O)c1ccc(NC(=S)N2CCSC2c2ccc(Cl)cc2)cc1 (stereo not given)	i	i	i	i	i	?	nt	RECQ1 inh-2=i
O=C(OCC(=O)N1CCN(C(=O)c2ccco2)CC1)c1cc(-c2ccco2)nc2ccccc12	nt	8.9µM	?	16µM	8.9µM	13µM	?
CCNC(=O)c1ccc(C)c(-n2c(C)nc3cccnc32)c1	i	i	nt	nt	nt	nt	nt
CC1(C)C(=O)NC2=C1C(=O)C(=O)c1ccccc12	i	2.5µM	?	?	nt	8.9µM	5.1µM	RECQ1 conf=0.5µM;ADP FP counter=8.9µM
S=C(Nc1cccc(Cl)c1)Nc1cccc2cnccc12	i	4µM	i	i	?	i	?
O=C(O)c1ccc(S(=O)(=O)/N=C2\C=C(Nc3ccccc3F)C(=O)c3ccccc32)cc1	i	8.9µM	nt	i	nt	nt	16µM
Cc1nnc2c(Nc3cccc(O)c3)nc3ccccc3n12	nt	i	nt	nt	nt	nt	nt
N[C@@H](CCC(=O)N[C@@H](CSN=O)C(=O)NCC(=O)O)C(=O)O	nt	nt	nt	i	i	nt	nt
O=C(O)CSc1cc(C(=O)c2cc(F)ccc2O)cn2c(=O)c3c(-c4ccccc4)csc3nc12	i	25µM	i	i	?	i	?
Cc1ccc(NC(=O)NCCOCCn2c(=O)oc3ccccc32)c(C)c1	i	i	nt	nt	nt	nt	nt
COc1ccc(-c2csc(NC(=O)CSc3nc(C)nc4sc(C(=O)O)c(C)c34)n2)cc1	i	32µM	i	i	i	i	32µM
C=C(c1ccc(C(=O)O)cc1)c1cc2c(cc1C)C(C)(C)CCC2(C)C	nt	?	nt	nt	nt	nt	68µM	RECQ1 conf=?
O=C(c1ccco1)N1CCN(C(=O)c2cc(-c3ccccn3)nc3ccccc23)CC1	i	i	i	i	i	i	nt
O=C1c2c(O)cccc2[C@H]([C@@H]2O[C@H](CO)[C@@H](O)[C@H](O)[C@H]2O)c2cc(CO)cc(O)c21	nt	nt	nt	i	nt	nt	nt
O=C(O)c1ccc(COc2ccccc2/C=C2\NC(=O)N(Cc3ccc(F)cc3)C2=O)cc1	i	i	i	i	i	i	nt
CC=O	i	nt	nt	i	nt	i	nt
O=C1Nc2ccc(I)cc2/C1=C/c1cc(Br)c(O)c(Br)c1	i	?	i	i	nt	25µM!	96µM
O=C(Nc1nc2nccc(-c3ccccc3)n2n1)c1ccc(F)cc1	i	i	i	i	i	i	nt
O=C(Cn1ncc(Cl)c(Cl)c1=O)Nc1ccc2c(c1)OCO2	i	nt	nt	i	i	nt	nt
O=C1C(N2CCOCC2)=C(n2nnc3ccccc32)C(=O)c2ccccc21	i	35µM	?	i	nt	i	?
CN(C)c1cc(Cl)c2nonc2c1N	i	35µM	i	?	32µM	28µM	?
CN1CCc2c(sc(NC(=O)c3cc4cc([N+](=O)[O-])ccc4s3)c2C(N)=O)C1	i	28µM	i	i	nt	?	29µM
O=C1N/C(=C/c2ccc(N3CCOCC3)o2)C(=O)N1c1ccccc1	i	i	i	i	i	i	nt
CC(C)Oc1ccc(CNC(=O)C2=Cc3ccccc3OC2)cc1	i	i	nt	nt	nt	nt	nt
SMILES	TDP1 block	BLM inh-1	JMJD2E inh	APEX1 inh	L3MBTL1 block	RECQ1 inh-1	BLM inh-2	others
O=C(COC(=O)c1c2c(nc3ccccc13)/C(=C/c1ccco1)CC2)NC1CCCC1	nt	8.9µM	25µM	?	4.5µM	?	?
Cc1ccccc1NC1=C/C(=N\S(=O)(=O)c2ccc(C(=O)O)cc2)c2ccccc2C1=O	i[0.0935 µM]	7.1µM	nt	i	nt	nt	11µM
CN1CCN(c2ccc(Nc3c4ccccc4nc4ccccc34)cc2)CC1	i	20µM	nt	22µM	nt	13µM	32µM	RECQ1 conf=11µM;ADP FP counter=35µM
Cc1c(N2C(=O)CSC2=S)c(=O)n(-c2ccccc2)n1C	i	i	i	i	nt	i	nt
O=C(O)CSc1nnc(Cc2ccccc2)n1Cc1ccccc1	i	i	i	i	nt	i	nt	RECQ1 conf=i;ADP FP counter=i
O=C(CNC(=O)/C=C/c1ccco1)N=Nc1c(O)[nH]c2ccccc12	40µM	20µM	nt	8.4µM	nt	nt	20µM
C=C1CC[C@H](O)C/C1=C/C=C1\CCC[C@]2(C)C([C@H](C)CCCC(C)(C)O)CC[C@@H]12 (stereo not given in full)	i	nt	nt	i	nt	i	nt
Cc1cc(OCC(=O)Nc2cc(-c3nc4ncccc4o3)ccc2C)ccc1Cl	nt	28µM	nt	nt	nt	nt	?
O=C(CSc1nc2ccccc2n1CCc1ccccc1)c1ccc(O)c(O)c1	nt	11µM	22µM	0.89µM	3.2µM	7.1µM	19µM	RECQ1 conf=45µM;RECQ1 inh-2=?
COCCN1C(=O)C(CC(=O)Nc2ccccc2)SC1=Nc1ccc(OC)cc1 (stereo not given)	i	i	i	i	nt	i	nt
Cc1ccc(CNc2ccc(N3CCNCC3)cc2)cc1	nt	nt	nt	i	nt	nt	nt
O=C(O)COc1ccc(/C=N/NC(=O)c2ccc(-c3csc(Nc4ccc(Cl)cc4)n3)cc2)cc1	nt	3.5µM	?	3.5µM	nt	11µM	8.1µM	RECQ1 conf=7.1µM;ADP FP counter=?
Cc1cc(=O)cc2oc3cc(N)c(-c4c(C)cc(O)cc4O)c(C)c3nc1-2	i	16µM	8.9µM	?	nt	i	20µM
CC1=NN(c2ccc(Cl)cc2)C(=O)C1	i	i	i	i	i	i	nt
O=C(/C=C/c1ccccc1)Nc1scc(-c2ccccc2)c1C(=O)O	i	i	i	i	i	i	nt
CCC(C)n1c(NC(=O)c2ccccc2)c(C#N)c2nc3ccccc3nc21 (stereo not given)	i	10µM	?	i	6.3µM	i	?
Cc1nn2c(C)c(C(=O)NCc3ccco3)cnc2c1-c1ccccc1	i	i	nt	nt	nt	nt	nt
COc1ccc(/C=C2\SC(=S)N(CCC(=O)Nc3ccc(O)cc3)C2=O)cc1	nt	i	nt	i	i	nt	nt
N#C/C(=C\c1ccc(N2CCOCC2)o1)c1nc2ccccc2[nH]1	i	22µM	?	?	i	32µM	?	RECQ1 inh-2=?
O=C1NN(c2ccc(Cl)c(Cl)c2)C(=O)/C1=C/c1ccc(-c2ccccc2C(=O)O)o1	nt	i	nt	i	nt	nt	nt
